Reference: PubChem BioAssay
Values joined by “and” are separate entries in the source; they are usually repeats but may differ in a detail not shown here. Identical values can stand only once. Active and inactive are the calls of the source.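 The calls were made as follows, unless noted: active = compounds whose cell count with miR-34 switched on is under 0.7 times the count with it off; inactive = the rest.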

Key:
[1] = sensitizers of A549 cells to miR-34 induction, primary screen, imaging, A549 dox-inducible miR-34, nuclei and caspase counts (AID 1347080); conditions: A549 miR-34 inducible, Hoechst nuclei count, 48 h
[2] = survival rescue of mitochondrial mutant cells in low glucose, primary screen, MELAS cybrids, Rieske KO mouse fibroblasts, CellTiter-Glo (AID 1508586;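 active = mean z-score across replicates of 1.96 or higher in either the MELAS or the Rieske mutant cell line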;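 also: z relative to plate mean and SD of compound and empty wells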)
[3] = viability rescue of complex I mutant cybrids, primary screen, cell-based, galactose medium, ATP luminescence (AID 1645843;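 active = z-score of at least 1.8 in each of two replicates, scored against plate mean and spread of sample wells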;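 also: positive z means more ATP and so rescue of galactose-driven cybrid death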); conditions: complex I mutant cybrid cells, 72 h, stronger effect = higher value
[4] = LFS_MB_P medulloblastoma growth inhibition, cell-based, chromothripsis tumors, cisplatin or BGB combos (AID 1671449; in the data active = inhibition above about 80%;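 also: cells exposed for 96 hours; 0% = vehicle DMSO and 100% = killing by high DMSO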); conditions: LFS_MB_P medulloblastoma cells
[5] = HDN33 neuroblastoma growth inhibition, cell-based, chromothripsis tumors, cisplatin or BGB combos (AID 1671450; in the data active = inhibition above about 80%;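 also: cells exposed to compound for four days; 0% = vehicle DMSO and 100% = cell killing by high DMSO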); conditions: HDN33 neuroblastoma cells, stronger effect = higher value
[6] = ICB984 medulloblastoma cell growth inhibition, synergistic combos for chromothripsis tumors, cisplatin or BGB combos (AID 1671451; call rule not given here;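 also: cells exposed for 96 hours before readout; 0% = vehicle DMSO and 100% = killing by high DMSO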); conditions: ICB984 medulloblastoma cells, drug combinations, stronger effect = higher value
[7] = LFS_MB_1R medulloblastoma cell growth inhibition, synergistic combos for chromothripsis tumors, cisplatin or BGB combos (AID 1671452; in the data active = inhibition above about 80%;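 also: cells exposed for 96 hours before readout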); conditions: LFS_MB_1R medulloblastoma cells, stronger effect = higher value
[8] = HTB85 osteosarcoma cell growth inhibition, synergistic combos for chromothripsis tumors, BGB or cisplatin IC20 combos (AID 1671453; in the data active = inhibition above about 80%;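 also: cells exposed for 96 hours before readout; 0% = vehicle DMSO and 100% = high DMSO killing control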); conditions: HTB85 osteosarcoma cells, drug combinations, stronger effect = higher value
[9] = CRL2098 osteosarcoma cell growth inhibition, synergistic combos for chromothripsis tumors, BGB or cisplatin IC20 combos (AID 1671454; in the data active = inhibition above about 80%;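 also: cells exposed for 96 h before readout; 0% = vehicle DMSO and 100% = killing by high DMSO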); conditions: CRL2098 osteosarcoma cells, drug combinations, stronger effect = higher value
[10] = HD-MB03 medulloblastoma cell growth inhibition, synergistic combos for chromothripsis tumors, BGB or cisplatin IC20 combos (AID 1671455; in the data active = inhibition above about 83%;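 also: 0% = vehicle DMSO and 100% = high DMSO as cytotoxic control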); conditions: HD-MB03 medulloblastoma cells, stronger effect = higher value
[11] = UWB1.289 ovarian carcinoma cell growth inhibition, synergistic combos for chromothripsis tumors, BGB or cisplatin combos (AID 1671456; in the data active = inhibition above about 80%;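 also: cells exposed to compound for four days; 0% = vehicle DMSO and 100% = killing by high DMSO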); conditions: UWB1.289 ovarian carcinoma cells, stronger effect = higher value
[12] = LFS_MB_2R medulloblastoma cell growth inhibition, synergistic combos for chromothripsis tumors, cisplatin combos (AID 1671457; in the data active = inhibition above about 80%;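 also: cells exposed to compound for four days before readout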); conditions: LFS_MB_2R medulloblastoma cells, stronger effect = higher value
[13] = MDA-MB-436 breast carcinoma cell growth inhibition, synergistic combos for chromothripsis tumors, BGB or cisplatin combos (AID 1671458; call rule not given here;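 also: cells exposed for 96 hours; 0% = vehicle DMSO and 100% = killing by high DMSO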); conditions: MDA-MB-436 breast carcinoma growth inhibition, drug combinations, stronger effect = higher value
[14] = UWB1.289_BRCA1 ovarian cancer growth, cell-based, BGB or cisplatin combinations (AID 1671459; in the data active = inhibition above about 80%); conditions: UWB1.289 BRCA1 ovarian carcinoma, drug combinations, stronger effect = higher value
[15] = human astrocyte viability loss, single and combined drugs, cytotoxicity control for chromothriptic childhood tumor combination screen, cell-based, BGB or cisplatin IC20 combos (AID 1671460; in the data active = inhibition above about 80%;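 also: cells exposed to compounds for 96 hours before viability readout; 0% = vehicle and 100% = killing control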); conditions: Human astrocytes, drug combinations, stronger effect = higher value
[16] = growth inhibition of BT084 medulloblastoma cells, cell-based, ICGC_MB145, cisplatin and BGB IC40 combos (AID 1671461; in the data active = inhibition above about 80%;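 also: cells exposed to drugs for 96 hours; 0% = vehicle DMSO and 100% = high DMSO full killing control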); conditions: drug combinations, stronger effect = higher value
[17] = growth inhibition of RCMB18 medulloblastoma cells, cell-based, cisplatin and BGB IC40 combos (AID 1671462; in the data active = inhibition above about 80%;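 also: cells exposed to compound for four days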); conditions: stronger effect = higher value
[18] = growth inhibition of CRL1545 osteosarcoma cells, cell-based, cisplatin and BGB IC20 combos (AID 1671464; in the data active = inhibition above about 80%;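 also: cells exposed to compound for 96 hours before readout; 0% = vehicle DMSO and 100% = high DMSO killing control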); conditions: stronger effect = higher value
[19] = stronger effect = lower value, cell number ratio, induced over uninduced
[20] = measured here: relative caspase fold change +Dox/-Dox
[21] = measured here: total cells with miR-34 induction, stronger effect = lower value
[22] = measured here: total cells without miR-34 induction
[23] = MELAS cybrid survival, CellTiter-Glo 48 h, stronger effect = higher value
[24] = Rieske KO mouse fibroblast survival, CellTiter-Glo 72 h
[25] = measured here: combination with BGB IC40, at 0.05 µM
[26] = measured here: with BGB IC20 combination, at 0.5 µM
[27] = measured here: with cisplatin IC20 combination, at 0.5 µM
[28] = measured here: combination with cisplatin, at 0.5 µM
[29] = measured here: combination with cisplatin, at 5 µM

SMILES: O=C(O)CSc1nnc(-c2ccc([N+](=O)[O-])o2)o1
- fold change [1, 19]: 0.911 (inactive)
- fold change [1, 20]: 0.48
- cell count [1, 21]: 8530
- cell count [1, 22]: 9370
- z-score [2, 23]: -1.16 (inactive)
- z-score [2, 24]: 0.209
- z-score [3]: 0.17 (inactive)

SMILES: O=C(COc1ccc(Cl)cc1)Nc1ccccc1C(=O)O
- fold change [1, 19]: 0.906 (inactive)
- fold change [1, 20]: 0.574
- cell count [1, 21]: 8240
- cell count [1, 22]: 9090
- z-score [2, 23]: -0.363 (inactive)
- z-score [2, 24]: -0.206
- z-score [3]: 0.885 (inactive)

SMILES: COc1ccc(C(=O)O)cc1
- fold change [1, 19]: 0.947 (inactive)
- fold change [1, 20]: 0.667
- cell count [1, 21]: 9110
- cell count [1, 22]: 9620
- z-score [2, 23]: -0.37 (inactive)
- z-score [2, 24]: -0.0461
- z-score [3]: -0.635 (inactive)

SMILES: Cc1nsc(NC(=O)N(C)Cc2cn[nH]c2-c2ccc(F)cc2)n1
- fold change [1, 19]: 0.916 (inactive)
- fold change [1, 20]: 0.879
- cell count [1, 21]: 9230
- cell count [1, 22]: 10100
- z-score [2, 23]: 0.225 (inactive)
- z-score [2, 24]: -0.278
- z-score [3]: -0.49 (inactive)

SMILES: CCc1ccc(-c2nn(CC(=O)Nc3cnn(C)n3)c3ccccc23)cc1
- fold change [1, 19]: 0.895 (inactive)
- fold change [1, 20]: 1.48
- cell count [1, 21]: 6460
- cell count [1, 22]: 7220
- z-score [2, 23]: -0.0449 (inactive)
- z-score [2, 24]: -0.314
- z-score [3]: 1.09 (inactive)

SMILES: CN1CCN(Cc2cccc(Oc3ccccc3)c2)CC1CCO (centres undefined)
- fold change [1, 19]: 0.916 (inactive)
- fold change [1, 20]: 1.42
- cell count [1, 21]: 8810
- cell count [1, 22]: 9620
- z-score [2, 23]: -0.228 (inactive)
- z-score [2, 24]: -0.0315
- z-score [3]: -0.55 (inactive)

SMILES: CCn1cnc(NC(=O)N(C)Cc2ccc(OC)cc2)n1
- fold change [1, 19]: 0.869 (inactive)
- fold change [1, 20]: 1.63
- cell count [1, 21]: 8620
- cell count [1, 22]: 9910
- z-score [2, 23]: -0.112 (inactive)
- z-score [2, 24]: -0.365
- z-score [3]: 1.77 (inactive)

SMILES: O=C(O)CCCCc1ccccc1
- fold change [1, 19]: 0.916 (inactive)
- fold change [1, 20]: 0.396
- cell count [1, 21]: 9010
- cell count [1, 22]: 9830
- z-score [2, 23]: 0.335 (inactive)
- z-score [2, 24]: -0.289
- z-score [3]: 0.82 (inactive)

SMILES: COc1ccc(-c2ncnc3sc(C)c(C)c23)c2cccnc12
- fold change [1, 19]: 0.949 (inactive)
- fold change [1, 20]: 0.85
- cell count [1, 21]: 7370
- cell count [1, 22]: 7760
- z-score [2, 23]: 0.0989 (inactive)
- z-score [2, 24]: -0.295
- z-score [3]: -0.525 (inactive)

SMILES: Cc1ccc(-n2cc(-c3nc4c(cnn4Cc4cccnc4)[nH]3)cn2)cc1
- fold change [1, 19]: 0.858 (inactive)
- fold change [1, 20]: 2.02
- cell count [1, 21]: 7150
- cell count [1, 22]: 8340
- z-score [2, 23]: 0.697 (inactive)
- z-score [2, 24]: 0.0385
- z-score [3]: -0.445 (inactive)

SMILES: CN1CCC(CN(C)Cc2ccc(-c3nc(-c4cccnc4)cc(=O)[nH]3)cc2)CC1
- fold change [1, 19]: 0.831 (inactive)
- fold change [1, 20]: 1.62
- cell count [1, 21]: 8360
- cell count [1, 22]: 10100
- z-score [2, 23]: 0.139 (inactive)
- z-score [2, 24]: 0.0765
- z-score [3]: -0.51 (inactive)

SMILES: O=c1[nH]cnc2c1ncn2C1CCC(CO)O1 (centres undefined)
- fold change [1, 19]: 0.874 (inactive) and 0.873 (inactive)
- fold change [1, 20]: 1.69 and 1.3
- cell count [1, 21]: 9660 and 7790
- cell count [1, 22]: 11100 and 8920
- z-score [2, 23]: -0.36 (inactive)
- z-score [2, 24]: 0.371
- z-score [3]: 0.465 (inactive)
- inhibition ([4]; at 0.5 µM, stronger effect = higher value): -32.9% (inactive)
- inhibition ([4]; measured here: combination with BGB IC20, at 0.005 µM): -16.1%
- inhibition ([4]; measured here: combination with BGB IC40, at 0.005 µM): -29.5%
- inhibition [4, 25]: -24.5%
- inhibition ([4]; measured here: combination with cisplatin, at 0.5 µM, stronger effect = higher value): -38.2%
- inhibition ([4]; measured here: combination with cisplatin, at 5 µM, stronger effect = higher value): -16.6%
- inhibition ([5]; BGB combo, at 5 µM): -15.1%
- inhibition ([5]; at 0.5 µM): -10.3% (inactive)
- inhibition ([5]; cisplatin combo, at 5 µM): 0.055%
- inhibition [5, 26]: -9.52%
- inhibition [5, 27]: -5.77%
- inhibition ([5]; single agent, at 5 µM): -6.37%
- inhibition ([6]; BGB IC20 combo, at 0.005 µM): 3.8%
- inhibition ([6]; BGB IC40 combo, at 0.005 µM): -17.3%
- inhibition ([6]; BGB IC40 combo, at 0.05 µM): -42.9%
- inhibition ([6]; at 0.5 µM): -12.4% (inactive)
- inhibition ([6]; cisplatin combo, at 0.05 µM): -46.9%
- inhibition ([6]; cisplatin combo, at 0.5 µM): -0.57%
- inhibition ([6]; cisplatin combo, at 5 µM): -45.9%
- inhibition ([6]; measured here: 5 uM single agent, at 5 µM): -17.3%
- inhibition ([7]; at 0.5 µM): -24.1% (inactive)
- inhibition [7, 25]: -1.26%
- inhibition [7, 28]: -27.1%
- inhibition [7, 29]: -51.2%
- inhibition ([8]; at 0.5 µM): 0.13% (inactive)
- inhibition ([8]; measured here: with BGB IC20, at 0.5 µM): -29.8%
- inhibition ([8]; measured here: with BGB IC20, at 5 µM): -39.1%
- inhibition ([8]; measured here: with cisplatin IC20, at 0.5 µM): 5.05%
- inhibition ([8]; measured here: with cisplatin IC20, at 5 µM): -50%
- inhibition ([8]; single agent, at 5 µM): -11.3%
- inhibition ([9]; at 0.5 µM): -44.8% (inactive)
- inhibition ([9]; measured here: combination with BGB at IC20, at 0.5 µM): -57.1%
- inhibition ([9]; measured here: combination with cisplatin at IC20, at 0.5 µM): -26.9%
- inhibition ([10]; at 0.5 µM): -5.57% (inactive)
- inhibition ([10]; measured here: combo with BGB at IC20, at 0.5 µM): 0.583%
- inhibition ([10]; measured here: combo with cisplatin at IC20, at 0.5 µM): -5.27%
- inhibition ([11]; at 0.5 µM): -1.68% (inactive)
- inhibition ([11]; measured here: inhibition with BGB combination, at 0.05 µM): -32%
- inhibition ([11]; measured here: inhibition with cisplatin combination, at 0.05 µM): -6.01%
- inhibition ([12]; at 0.5 µM): -19.9% (inactive)
- inhibition [12, 28]: -27.6%
- inhibition [12, 29]: -58%
- inhibition ([13]; at 0.5 µM): -28.3% (inactive)
- inhibition ([13]; measured here: BGB combination, at 0.5 µM): -25.6%
- inhibition ([13]; measured here: BGB combination, at 5 µM): -24.3%
- inhibition ([13]; measured here: cisplatin combination, at 0.5 µM): -38.2%
- inhibition ([13]; measured here: cisplatin combination, at 5 µM): -39%
- inhibition ([14]; BGB combination, concentration series, at 5 µM): -6.99%
- inhibition ([14]; at 0.5 µM): -4.59% (inactive)
- inhibition ([14]; cisplatin combination, concentration series, at 5 µM): 5.72%
- inhibition ([15]; at 0.5 µM): 4.8% (inactive)
- inhibition ([15]; measured here: combo with BGB IC20, at 0.5 µM): -5.94%
- inhibition ([15]; measured here: combo with cisplatin IC20, at 0.5 µM): 2.75%
- inhibition ([16]; at 0.5 µM): -19.3% (inactive)
- inhibition ([16]; cisplatin combination, at 0.5 µM): 2.66%
- inhibition ([16]; cisplatin combination, at 5 µM): 7.38%
- inhibition ([16]; measured here: BGB IC40 combination 0.05 uM, at 0.05 µM): 1%
- inhibition ([16]; single agent, at 5 µM): -10.4%
- inhibition ([17]; at 0.5 µM): -28.1% (inactive)
- inhibition ([17]; cisplatin combo, at 5 µM): -8.55%
- inhibition ([17]; measured here: BGB IC40 combination, at 0.05 µM): 12.3%
- inhibition [17, 28]: -23.6%
- inhibition ([17]; single agent, at 5 µM): -21%
- inhibition ([18]; at 0.5 µM): -13.6% (inactive)
- inhibition [18, 26]: 0.279%
- inhibition [18, 27]: -23.2%
- inhibition ([18]; single agent, at 0.05 µM): -52.8%
- inhibition ([18]; single agent, at 5 µM): -4.43%

SMILES: COc1cccc2ccc(-c3coc4ccccc4c3=O)nc12
- fold change [1, 19]: 0.946 (inactive)
- fold change [1, 20]: 0.913
- cell count [1, 21]: 7730
- cell count [1, 22]: 8170
- z-score [2, 23]: -0.341 (inactive)
- z-score [2, 24]: 0.246
- z-score [3]: 2.79 (active)
